# Reference: the supplement of paper PMC10105736
# Unmarked numbers belong to inactive results.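 How the source made its calls: active = MAPPIT score above the 99th percentile of random reference set scores in the same batch; inactive = at or below it.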
# Experiments:
# Assay in all cases: MAPPIT interaction score (arbitrary units); higher = stronger binary interaction signal, active = hit call of the paper
# bru3 = conditions: MAPPIT configuration: N-N; pair source set: DPIM
# dimm = conditions: MAPPIT configuration: N-N; pair source set: DPIM
# eIF3f1 = conditions: MAPPIT configuration: N-N; pair source set: Lit-BM-16
# cactin = conditions: MAPPIT configuration: N-N; pair source set: RRS
# dre4 = conditions: MAPPIT configuration: N-N; pair source set: Lit-BM-16
# dgt4 = conditions: MAPPIT configuration: N-N; pair source set: Lit-BM-16
# cic = conditions: pair source set: Lit-BM-16
# rl = conditions: MAPPIT configuration: N-N; pair source set: Curagen_high_conf
# cathD = conditions: MAPPIT configuration: N-N; pair source set: DPIM
# cpa = conditions: MAPPIT configuration: N-N; pair source set: Lit-BM-16
# dnd = conditions: MAPPIT configuration: N-N; pair source set: screen_2
# corto = conditions: pair source set: Lit-BM-16
# e(y)2 = conditions: MAPPIT configuration: N-N; pair source set: screen_2
# 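Further: HEK293T cells with Epo stimulation, STAT-responsive firefly luciferase reporter, fold induction versus unstimulated cells divided by the larger fold induction of two negative controls lacking either bait or prey.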
binder,measurement,setting,value
abs (protein) MAHVKRYRRSSKSSEEGDLDNEDYVPYVPVKERKKQHMIKLGRIVQLVSETAQPKSSSENENEDDSQGAHDVETWGRKYNISLLDQHTELKKIAEAKKLSAVEKQLREEEKIMESIAQQKALMGVAELAKGIQYEQPIKTAWKPPRYIREMSEEEREAVRHELRILVEGETPSPPIRSFREMKFPKGILNGLAAKGIKNPTPIQVQGLPTVLAGRDLIGIAFTGSGKTLVFVLPVIMFALEQEYSLPFERNEGPYGLIICPSRELAKQTHEIIQHYSKHLQACGMPEIRSCLAMGGLPVSEALDVISRGVHIVVATPGRLMDMLDKKILTLDMCRYLCMDEADRMIDMGFEEDVRTIFSFFKGQRQTLLFSATMPKKIQNFARSALVKPVTINVGRAGAASMNVTQQVEYVKQEAKVVYLLDCLQKTAPPVLIFAEKKQDVDCIHEYLLLKGVEAVAIHGGKDQEERSRAVDAYRVGKKDVLVATDVASKGLDFPNVQHVINYDMPDDIENYVHRIGRTGRSNTKGLATTLINKTTEQSVLLDLKHLLIEGKQEVPDFLDELAPETEHQHLDLGDSHGCTYCGGLGHRITECPKLEAVQNKQASNIGRRDYLSNTAADY,MAPPIT interaction score,bru3,-0.236
Lsm12a (protein) MAAAAASAVNAVNDCFSIGSTVVCTTCFNEEVEGEVLAFDHNTKMLILKCRSKSTEELSDIYAMNLSLCSNVQVIKECNGNFDDPQKLNLEQVKMRLRKTVERRQDYLKSKNADVSPEAQELYRAIAKQYGYNEVSWQGLNIQILNEVTISPPYRVDNVVSSSNNETSCNYIKRIIKQFFNTRPSPVPESGAAASTSSPSVSPTSSSLASGSPVPAN,MAPPIT interaction score,dimm,-0.17
eIF3m (protein) MTSHPVFIDLSLDEQVQELRKYFKKLGAEISSEKSNKGVEDDLHKIIGVCDVCFKDGEPSQIDGILNSIVSIMITIPLDRGENIVLAYCEKMTKAPNLPLGKVCLQSLWRLFNNLDTASPLRYHVYYHLVQVAKQCEQVLEVFSGVDQLKSQFANCPPSSEQMQKLYRLLHDVTKDTNLELSSKVMIELLGTYTADNACVAREDAMKCIVTALADPNTFLLDPLLSLKPVRFLEGDLIHDLLSIFVSEKLPAYVQFYEDHREFVNSQGLNHEQNMKKMRLLTFMQLAESSPEMTFETLTKELQINEDEVEPFVIEVLKTKLVRARLDQANQKVHISSTMHRTFGAPQWEQLRDLLQAWKENLSTVREGLTSVSSAQLDLARSQKLIH,MAPPIT interaction score,eIF3f1,5.38 (active)
Gs1 (protein) MALRVAGLFLKKELVAPATQQLRLLRTGNTTRSQFLANSPNTALDKSILQRYRNLETPANRVQATYLWIDGTGENIRLKDRVLDKVPSSVEDLPDWQYDGSSTYQAHGENSDTTLKPRAIYRDPFKPGKNDVIVLCDTYSADGKPTASNKRAAFQAAIDLISDQEPWFGIEQEYTLLDVDGRPFGWPENGFPAPQGPYYCGVGADRVYARDLVEAHVVACLYAGIDFAGTNAEVMPAQWEFQIGPAGIKACDDLWVSRYILQRIAEEYGVVVTFDPKPMEGQWNGAGAHTNFSTKEMRADGGIKAIEEAIEKLSKRHERHIKAYDPKEGKDNERRLVGRLETSSIDKFSWGVANRAVSVRVPRGVATAGKGYLEDRRPSSNCDPYAVCNAIVRTCLLNE,MAPPIT interaction score,cactin,-0.185
Ssrp (protein) MTDSLEYNDINAEVRGVLCSGRLKMTEQNIIFKNTKTGKVEQISAEDIDLINSQKFVGTWGLRVFTKGGVLHRFTGFRDSEHEKLGKFIKAAYSQEMVEKEMCVKGWNWGTARFMGSVLSFDKESKTIFEVPLSHVSQCVTGKNEVTLEFHQNDDAPVGLLEMRFHIPAVESAEEDPVDKFHQNVMSKASVISASGESIAIFREIQILTPRGRYDIKIFSTFFQLHGKTFDYKIPMDSVLRLFMLPHKDSRQMFFVLSLDPPIKQGQTRYHYLVLLFAPDEETTIELPFSEAELRDKYEGKLEKEISGPVYEVMGKVMKVLIGRKITGPGNFIGHSGTAAVGCSFKAAAGYLYPLERGFIYIHKPPLHIRFEEISSVNFARSGGSTRSFDFEVTLKNGTVHIFSSIEKEEYAKLFDYITQKKLHVSNMGKDKSGYKDVDFGDSDNENEPDAYLARLKAEAREKEEDDDDGDSDEESTDEDFKPNENESDVAEEYDSNVESDSDDDSDASGGGGDSDGAKKKKEKKSEKKEKKEKKHKEKERTKKPSKKKKDSGKPKRATTAFMLWLNDTRESIKRENPGIKVTEIAKKGGEMWKELKDKSKWEDAAAKDKQRYHDEMRNYKPEAGGDSDNEKGGKSSKKRKTEPSPSKKANTSGSGFKSKEYISDDDSTSSDDEKDNEPAKKKSKPPSDGDAKKKKAKSESEPEESEEDSNASDEDEEDEASD,MAPPIT interaction score,dre4,0.764
dgt6 (protein) MDRTIIAPWKAEEKEQSEKLHRKLQGLALVHPLPDELRKLIAWDMFLKPNQVAFVHVMHYLFRLLDPAEFKRRFFWPITDKKSEANFRSSTVEYLKHLNEKHQLHWANIKSYLVVMPGGMRFINFLLEFVGFVIQELIKQREKSLGLEAGTPNVSAKVMARQNAVMKEYASSYVVNLEENTALLRDKTQKIRRLMADLSADMGVPEEQLADDGFLDEFEATAALGVERVITQPTERKFDLEASLCGLKEAIDLFQVKQAENNQSKEAVEKALRGMRVLFDCDAVTEGDFYDPLGASKMDALLNGFNRISGTIAEQLDANDHYNESNAFVTTDLQALRVELSQSEVQLNNLLKKLNEPSKKDKGSANASGSARVQTLQPATPRFESVISSKFVSTPPIRIDMGGGGGRNAPVRLALQDDFNGKQFDALSNSLLAPAPPRSARKLKALDQSTGIDLNGTLNRSKINDPMQMLRTIHKNTSKVKAAPQANLSSLGSKWKQMQASFGFDEAPVPGAAVISPQTSPTDPSDPFTPLSGSECTRIERIPRTSENNTSLIAKSAAVIKVLEVSRNVLNLSTSPSGRLDALVPHTESHQQDVAPRLQLNDRTINDSLQLDPDFNIENDKNAFNVSHKFDFDQIGGEDDLQNISDSVLKDIIF,MAPPIT interaction score,dgt4,4.71 (active)
rl (protein) MEEFNSSGSVVNGTGSTEVPQSNAEVIRGQIFEVGPRYIKLAYIGEGAYGMVVSADDTLTNQRVAIKKISPFEHQTYCQRTLREITILTRFKHENIIDIRDILRVDSIDQMRDVYIVQCLMETDLYKLLKTQRLSNDHICYFLYQILRGLKYIHSANVLHRDLKPSNLLLNKTCDLKICDFGLARIADPEHDHTGFLTEYVATRWYRAPEIMLNSKGYTKSIDIWSVGCILAEMLSNRPIFPGKHYLDQLNHILGVLGSPSRDDLECIINEKARNYLESLPFKPNVPWAKLFPNADALALDLLGKMLTFNPHKRIPVEEALAHPYLEQYYDPGDEPVAEVPFRINMENDDISRDALKSLIFEETLKFKERQPDNAP,MAPPIT interaction score,cic; MAPPIT configuration: N-C,0.149
same,MAPPIT interaction score,cic; MAPPIT configuration: N-N,0.776
same,MAPPIT interaction score,rl,0.844
Wdr24 (protein) MPDSVEDTSTISLRICLEGHANALALNKDNNQIALAGRSLLKVYSINSNGFTESCNMRGKNQNLSYSANDVAWSTLDSNLLATAATNGVVSVWDLSKFGRQKQLLVYNEHERTAHTVTFHSSEPNILISGSQDGTIKCFDIRSDKSINTYFCNSESVRDVKFSPHTQNIFSAVSENGTVQLWDMRKWDKCMVQFTAHYGPVYTCDWHPTRNWLATGSRDKQIKVWNMDGRPGLEHTIHTIAVVGRVKWRPERTYHIASCALVVDYSVHVWDIRRPYIPFASFNEHTNVTTGIAWQGSDSHCLLSISKDSTIYKHAFKDATRPALKANAQGASLGRFGDISFANKIKEYEPKTSGASNTKSSSFIRRKTNVAGSIQFHLDHSKMYKFMVNDTFSGYPLSESVSRPTQEHESFIGCARELVISGKKLSELCEHNAEVSKKYGKHNATTLWNFIKLFYGSNHFEPPFEHRSSFSNQKNPMNSRRATQVASDWPQQRTELGQDLNGNTPETAHEIDVANVDDDTLGSSGVEHPPTSSVILSETQIISEITFDNFELLRNGFIYVGPTECPKALAFPALHHDVQAARPQLDLKASDHEKSPPPHVPTVLKVSHVPPIPMWEPHKFVSDALMLMNDVGDVQTALTVLIALGEARKLLPIDDALVEHWFYTYVDQLHRYELWNEACEVINRSWLRSVQQLNQHSTAMHTNCGECGRPMGGKVGWYCDKCKSMQSAKCCVCGLIVRGVYAWCQGCSHGGHIEHLQKYFAKHSKCPKCGHLCAYS,MAPPIT interaction score,cathD,-0.0301
cpb (protein) MSEMQMDCALDLMRRLPPQQIEKNLIDLIDLAPDLCEDLLSSVDQPLKIAKDKEHGKDYLLCDYNRDGDSYRSPWSNSYYPPLEDGQMPSERLRKLEIEANYAFDQYREMYYEGGVSSVYLWDLDHGFAAVILIKKAGDGSKMIRGCWDSIHVVEVQEKTTGRTAHYKLTSTAMLWLQTNKQGSGTMNLGGSLTRQQEQDANVSESSPHIANIGKMVEEMENKIRNTLNEIYFGKTKDIVNGLRSTQSLADQRQQAAMKQDLAAAILRRNVKPESN,MAPPIT interaction score,cpa,3.35 (active)
PrBP (protein) MGSDDQSAGDRIQKGFQINYMILRDADSGKIIWQENKDFSAPDQEHEARVPVKILDMRAVSREINFSTIESMENFRLDQKVLFKGRIMEEWFFEMGFVGANTTNTWQSTIEAAPESQMMPAKVLNGNVTIQTSFYDNETLITKSVVRLYYI,MAPPIT interaction score,dnd,4.87 (active)
corto (protein) MTMAACYANYDMSSLSHGMSALSALQQQQQQQQQQHSQTQQQHHHQQQQQHMYHAAVAAHQQQLLQQQQQQQHHRHHHQPANTSSSSNSRHSHAAATQTQVAAAVANSRQQQQQQQQQQQQQQQQQTASSNSNAAPAPSPQKDYSIPLHVDCSVEYELPNQPKPPAGQRVEPLLMIHPCYFRKMESQRRSPFVNNMHATARAVSSSSLSSGAALGGGGSGAAVATAPSSSAARRGARAATSAQQQQQQQQRYQQQQQQLRQQHQQMSQMSQQAHYPQQQSSLVRQHQQQQQQQQQQQRASSNQSQRQSQSQSQSQSHAANSAAAAAAQASIAAAAAGQWDQLAALAARTALTPHHMLHPHSHYAAKGSGGGAGGGKRDAMISGSYGQTAVASGKLQQSQVQQQQPQQQQQHCLPPPPWDATSMLMDRSPMATVPSNYQAGPDTNPMRLYSATPTAGAASGGSASVGGGGAVSGAGATGAVNTATDKLSGKYRQYLRSQRMHPYAAAASLNLAAAAAAAGQTSFVPFSSAATAVAATPTFQHLPQISCYNV,MAPPIT interaction score,corto; MAPPIT configuration: N-C,0.538
same,MAPPIT interaction score,corto; MAPPIT configuration: N-N,0.215
Mul1 (protein) MEFLHESVALGVDLLILGLCAREYVHYKRTAKVLKAAPQYNIDGDLKSVVERQRDKKIPYAVIRGTVTPIGVPLRSSLVPSVSGVLQIVKLHEHRVTRGFAGFWTEQHKLLHESANEMPFELRNQSHGVEIVDALSAAVLDVDVVYDNYEPSNLSLFDHVFGFFSGVRQRGLQTTEEVLREGSFLTAIGELELDGDTLRMQPSNEGPLFLTTATKSTLIKRFEDAKTTTILKLVVCSTISAILVAFIAKKLYRKRKQEREEAKIRERLDTERRERRARSRPHTLSQDQLCVVCSTNPKEIILLPCGHVCLCEDCAQKISVTCPVCRGSIVSKAAAFIA,MAPPIT interaction score,e(y)2,5.68 (active)
